# Data as given in PubChem BioAssay (NCI).
# Compounds without any hit were thinned out: in the full panel of roughly 83,000, 20% have a hit.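 Growth was measured after 48 h exposure to one concentration of compound in 96-well plates. Values under 10 count as active.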 Values without a mark were called inactive. Active and inactive are the calls of the source.
# What was measured:
# Assay in all cases: NCI-60 one-dose screen, 48 h (100 = growth as untreated, 0 = no growth, -100 = all killed)
# [1] = tested on: SK-MEL-2 melanoma; details: 10 µM
# [2] = tested on: EKVX NSCLC; details: 10 µM
# [3] = tested on: SN12C renal; details: 10 µM
# [4] = tested on: UO-31 renal; details: 10 µM
# [5] = tested on: TK-10 renal; details: 10 µM unless noted
# [6] = tested on: ACHN renal; details: 10 µM
# [7] = tested on: CAKI-1 renal; details: 10 µM
# [8] = tested on: A498 renal; details: 10 µM
# [9] = tested on: CCRF-CEM leukemia; details: 10 µM
# [10] = tested on: MOLT-4 leukemia; details: 10 µM
SMILES,growth [1],growth [2],growth [3],growth [4],growth [5],growth [6],growth [7],growth [8],growth [9],growth [10]
Nc1nc(OCc2ccccc2)c2[nH]cnc2n1,107%,95%,105%,96.9%,82.1%,73.5%,74%,86.1%,143%,73%
N#C/C(=C\c1cc(O)c(O)c(O)c1)C(N)=O,123%,97.4%,107%,110%,116%,96.6%,93.6%,119%,74%,73.1%
CC1CC(O)CC(C)(C)C1 (stereo not given),105%,98.8%,104%,85.6%,102%,107%,98.9%,98.7%,96.4%,100%
Nc1ccc(C(=O)c2ccc(N)c(Br)c2)cc1Br,8.1% (active),50.9%,29.2%,58.8%,22.5%,33.4%,42.9%,28.6%,13.4%,35.5%
S=C(Nc1ccccc1)N1CCCCC1,98%,105%,102%,88.4%,109%,94.5%,94.6%,77.6%,102%,98%
C[N+](C)(C)C(=O)c1ccccc1,98.6%,108%,95.8%,85.9%,102%,107%,99.9%,98%,104%,103%
CCCCC(O)c1ccccc1 (stereo not given),109%,110%,109%,94.2%,106%,110%,99.7%,95.8%,107%,101%
CCS(=O)(=O)c1cc(=O)[nH]c(=O)[nH]1,101%,91.4%,101%,90.1%,102%,96.8%,88.4%,121%,110%,128%
COc1ccc2c(NCCCCCCCCNc3c4ccccc4nc4cc(OC)ccc34)c3ccccc3nc2c1,-67.3% (active),-79.6% (active),-92.7% (active),-76.2% (active),-72.9% (active),-100% (active),-100% (active),-88.6% (active),-42.4% (active),-85.7% (active)
Cc1cc(N)ccc1-c1ccc(N)cc1C,86.3%,106%,98.5%,77.1%,111%,99.1%,94.8%,97.1%,105%,103%
CCOC(=O)Nc1nn[nH]n1,109%,112%,103%,96.6%,114%,100%,113%,83.8%,95%,98.4%
Cc1ccc(N)cc1[N+](=O)[O-],128%,113%,109%,83.3%,107%,108%,102%,117%,84.6%,76.3%
COc1ccc(Oc2c(I)cc(CC(NC(C)=O)C(=O)O)cc2I)cc1 (stereo not given),102%,67.9%,83.8%,71.7%,113%,97.6%,57.4%,79.7%,78.4%,60.9%
OC(c1ccccn1)C(O)c1ccccn1 (stereo not given),108%,124%,91.5%,89%,108%,98.2%,116%,95.9%,104%,95.1%
Cc1cc(N)c(S(=O)(=O)O)c(N)c1,109%,98.9%,93.8%,79.1%,105%,100%,90.1%,101%,98.1%,5.11% (active)
O=C(O)C(O)c1ccccc1 (stereo not given),104%,99.9%,106%,84.5%,103%,103%,96.8%,93.9%,106%,102%
CC1CCC(C(=O)O)N1 (stereo not given),91.5%,107%,92.7%,76.5%,101%,91.6%,92.3%,84%,101%,87.8%
S=c1nn[nH]c2ccccc12,102%,117%,93.4%,67.1%,109%,93.2%,98.3%,109%,111%,108%
O=C1C=CC2=C3c4cc(O)c(O)cc4CC3(O)COC2=C1O (stereo not given),87.3%,101%,104%,86.6%,101%,111%,111%,99.1%,104%,103%
FC(F)(F)c1ccc2c(c1)N(CCCN1CCN(C3CC3)CC1)c1ccccc1S2,90.4%,86.8%,47.7%,17.6%,80%,78.1%,17.3%,9.76% (active),26.5%,34%
CCOc1ccc(I)cc1,130%,105%,97.1%,89%,112%,110%,113%,101%,121%,115%
Nc1ccc(N=Nc2ccc(S(=O)(=O)O)cc2)c2ccccc12,102%,89.7%,104%,65.2%,140%,99.2%,91.5%,126%,102%,88.9%
COc1ccc(OC)c(/C=C2\CCc3ccccc3C2=O)c1,43.1%,50%,61.7%,61.1%,89.5%,52.7%,39.1%,20.2%,28.3%,23%
Cc1c(O)cccc1O,93.5%,106%,88%,111%,104%,107%,61%,125%,100%,90%
Nc1ccccc1C(=O)Nc1ccc(Cl)cc1Cl,112%,99.5%,103%,52.4%,118%,94%,69.1%,107%,90.3%,77.7%
CN(C)c1ccc(C(c2ccc(O)cc2)c2ccc(N(C)C)cc2)cc1,101%,91.3%,92%,81.2%,117%,103%,93.7%,85.8%,96.3%,86.4%
Cc1cc(/C=C/c2ccc3cc(N(C)C)ccc3[n+]2C)c(C)n1-c1ccccc1,-51.6% (active),0.119% (active),-25.7% (active),1.75% (active),-5.02% (active),-83.5% (active),-31% (active),-25% (active),0.765% (active),0.162% (active)
COc1cccc(Sc2ccc([N+](=O)[O-])c3no[n+]([O-])c23)c1,86.2%,91.9%,74.4%,-21.5% (active),60.3%,9.88% (active),64.8%,98%,-19.5% (active),0.692% (active)
O=C(O)c1cc([N+](=O)[O-])ccc1Cl,97.3%,118%,95.6%,79.9%,81.2%,105%,101%,106%,114%,73.2%
